Assay results from PubChem BioAssay (NCI).
This is part of a sample that, as a whole, favours compounds with a hit. Of some 79,000 tested, about 15% had one in any assay. Cut-off read from the data, not from the text of the source: active = growth inhibition above about 70%; inactive = the rest.

How the values were obtained:
[1] = NCI Yeast Anticancer Drug Screen. Data for the rad52 strain (AID 147);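 note: 0% = growth of vehicle-treated control cultures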; conditions: S. cerevisiae rad52 mutant growth inhibition, stronger effect = higher value
Method in brief: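 Screen used a yeast mutant impaired in DNA repair. After compound exposure, growth was measured. Values reflect inhibition compared with vehicle-treated cells.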

[2] = NCI Yeast Anticancer Drug Screen. Data for the wt1 strain (AID 149);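 note: 0% = growth of vehicle-treated wt1 cultures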; conditions: S. cerevisiae wt1 strain (SPY 50644) growth inhibition, stronger effect = higher value
Method in brief: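 Readout: yeast growth inhibition, normalised to vehicle controls, in the wt1 strain exposed to test compounds.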

[3] = NCI Yeast Anticancer Drug Screen. Data for the rad50EPP+ strain (AID 151);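 note: 0% = growth of vehicle-treated control cultures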; conditions: S. cerevisiae rad50 mutant strain, stronger effect = higher value
Method in brief: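 Exposing the rad50EPP+ strain to each compound, growth was compared with vehicle-only cultures to give inhibition.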

[4] = NCI Yeast Anticancer Drug Screen. Data for the mgt1 strain (AID 153); conditions: S. cerevisiae mgt1 mutant growth inhibition, stronger effect = higher value
Method in brief: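 Genetically defined yeast (mgt1) treated with compound; inhibition of growth expressed against vehicle-treated controls.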

[5] = NCI Yeast Anticancer Drug Screen. Data for the rad50 strain (AID 155);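 note: 0% = growth of vehicle-only cultures of the same strain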; conditions: S. cerevisiae rad50 strain growth inhibition, stronger effect = higher value
Method in brief: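 Compounds were tested on a yeast strain with an engineered DNA damage repair alteration; the reported value is growth inhibition normalised to vehicle treatment.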

[6] = NCI Yeast Anticancer Drug Screen. Data for the mec2-1 strain (AID 157); conditions: S. cerevisiae mec2-1 strain, stronger effect = higher value
Method in brief: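 Readout is yeast growth inhibition, normalised to vehicle-treated controls, in the mec2-1 strain exposed to compound.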

[7] = NCI Yeast Anticancer Drug Screen. Data for the rad14 strain (AID 159);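 note: 0% = growth of vehicle-treated control cultures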; conditions: S. cerevisiae rad14 strain growth inhibition, stronger effect = higher value
Method in brief: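 Compound-treated yeast with a defined DNA-repair lesion; growth inhibition normalised to vehicle-treated cultures.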

[8] = NCI Yeast Anticancer Drug Screen. Data for the sgs1 mgt1 strain (AID 161);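 note: 0% = growth of cultures given vehicle only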; conditions: S. cerevisiae sgs1 mgt1 strain, stronger effect = higher value
Method in brief: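 Yeast cells carrying a defined DNA-repair defect were exposed to test compounds. Growth inhibition was measured relative to vehicle-treated controls.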

[9] = NCI Yeast Anticancer Drug Screen. Data for the CLN2oe strain (AID 163);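 note: 0% = growth of vehicle-only control cultures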; conditions: S. cerevisiae CLN2oe strain, stronger effect = higher value
Method in brief: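 Values reflect how much compound exposure reduced yeast growth, referenced to vehicle-exposed cells. Assay organism is a strain with a defined genetic change affecting cell-cycle control.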

[10] = NCI Yeast Anticancer Drug Screen. Data for the cln2 rad14 strain (AID 165);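 note: 0% = growth equal to vehicle treated cultures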; conditions: S. cerevisiae cln2 rad14 strain, stronger effect = higher value
Method in brief: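 Relative to vehicle controls, growth inhibition of compound-treated cln2 rad14 yeast was recorded.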

[11] = NCI Yeast Anticancer Drug Screen. Data for the bub3 strain (AID 167); conditions: S. cerevisiae bub3 mutant strain, stronger effect = higher value
Method in brief: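 Growth of a checkpoint-deficient yeast mutant is measured after compound exposure. Values represent inhibition relative to vehicle.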

[12] = NCI Yeast Anticancer Drug Screen. Data for the wt2 strain (AID 169);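 note: 0% = growth of vehicle-treated yeast cultures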; conditions: S. cerevisiae wt2 strain growth inhibition, stronger effect = higher value
Method in brief: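 Values express reduction in yeast growth under compound treatment, referenced to vehicle-treated cells.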

[13] = NCI Yeast Anticancer Drug Screen. Data for the mlh1 strain (AID 171);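 note: 0% = growth of vehicle-treated control cultures of the same strain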; conditions: S. cerevisiae mlh1 strain growth inhibition, stronger effect = higher value
Method in brief: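 Steps: expose the defined-mutant yeast strain to compound; expose a parallel culture to vehicle; measure growth; express compound effect as inhibition relative to the vehicle culture.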

[14] = NCI Yeast Anticancer Drug Screen. Data for the sgs1 strain (AID 173);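 note: 0% = growth of vehicle-only control cultures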; conditions: S. cerevisiae sgs1 mutant, stronger effect = higher value
Method in brief: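 Treat defined-mutant yeast with compound; measure growth; calculate inhibition relative to vehicle-treated cells.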

[15] = NCI Yeast Anticancer Drug Screen. Data for the mlh1 rad18 strain (AID 175); conditions: S. cerevisiae mlh1 rad18 strain growth inhibition, stronger effect = higher value
Method in brief: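 Test agents were incubated with a yeast strain of defined genotype (DNA damage repair defect). Inhibition of growth was derived by comparison with vehicle-exposed cultures.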

[16] = NCI Yeast Anticancer Drug Screen. Data for the rad18 strain (AID 177); conditions: S. cerevisiae rad18 mutant growth inhibition, stronger effect = higher value
Method in brief: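 A genetically defined yeast mutant impaired in DNA damage repair was treated with test compounds, then its growth was measured against cultures receiving vehicle alone.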

[17] = at 5.0 µM (retest, dose inferred, filed as 0.5)
[18] = at 50.0 µM (retest, dose inferred, filed as 5.0)

Measured: growth inhibition

N#CC(=Nc1ccccc1F)Nc1ccccc1F
inactive: [1]; at 1.2 µM -3% | [1]; at 3.7 µM -3% | [1]; at 11.0 µM -2% | [1]; at 33.0 µM 8% | [1]; at 100.0 µM 9% | [2]; at 1.2 µM -5% | [2]; at 3.7 µM -3% | [2]; at 11.0 µM -11% | [2]; at 33.0 µM -10% | [2]; at 100.0 µM -7% | [3]; at 1.2 µM 6% | [3]; at 3.7 µM 11% | [3]; at 11.0 µM 21% | [3]; at 33.0 µM 29% | [3]; at 100.0 µM 20% | [4]; at 1.2 µM -5% | [4]; at 3.7 µM -4% | [4]; at 11.0 µM -4% | [4]; at 33.0 µM 2% | [4]; at 100.0 µM -2% | [5]; at 1.2 µM 0% | [5]; at 3.7 µM 2% | [5]; [17] -6% | [5]; at 11.0 µM -1% | [5]; at 33.0 µM 5% | [5]; [18] -1% | [5]; at 50.0 µM -2.35% | [5]; at 100.0 µM 5% | [6]; at 1.2 µM -4% | [6]; at 3.7 µM -1% | [6]; [17] -4% | [6]; at 11.0 µM -4% | [6]; at 33.0 µM 8% | [6]; [18] 8% | [6]; at 50.0 µM -2.55% | [6]; at 100.0 µM 10% | [7]; at 1.2 µM -5% | [7]; at 3.7 µM -4% | [7]; at 11.0 µM -4% | [7]; at 33.0 µM 10% | [7]; at 100.0 µM 12% | [8]; [17] -3% | [8]; [18] 15% | [8]; at 50.0 µM 12.1% | [9]; at 1.2 µM 1% | [9]; at 3.7 µM 0% | [9]; at 11.0 µM 5% | [9]; at 33.0 µM 11% | [9]; at 100.0 µM 26% | [10]; [17] -1% | [10]; [18] -3% | [10]; at 50.0 µM -0.6% | [11]; at 1.2 µM -3% | [11]; at 3.7 µM -3% | [11]; [17] -2% | [11]; at 11.0 µM -1% | [11]; at 33.0 µM 5% | [11]; [18] 3% | [11]; at 50.0 µM 8.55% | [11]; at 100.0 µM -2% | [12]; at 1.2 µM -2% | [12]; at 3.7 µM -3% | [12]; at 11.0 µM -5% | [12]; at 33.0 µM 2% | [12]; at 100.0 µM 3% | [13]; at 1.2 µM -1% | [13]; at 3.7 µM -5% | [13]; at 11.0 µM -6% | [13]; at 33.0 µM -2% | [13]; at 100.0 µM 5% | [14]; at 1.2 µM -3% | [14]; at 3.7 µM -7% | [14]; at 11.0 µM -6% | [14]; at 33.0 µM 12% | [14]; at 100.0 µM 24% | [15]; [17] -7% | [15]; [18] 0% | [15]; at 50.0 µM 66.8% | [16]; at 1.2 µM -6% | [16]; at 3.7 µM -7% | [16]; at 11.0 µM -10% | [16]; at 33.0 µM -2% | [16]; at 100.0 µM 9%
